Measured values as given in the supplement of paper PMC7411054.

How the values were obtained:
Assay in all cases: lowest phenotypically active concentration; higher = less potent
Details in all cases: treatment time: 24 h
[1] = system: A549-ACTB-RAB5A
How it was run: (§1)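 Cells from fifteen gene-edited reporter lines (A549, HepG2 and WPMY1) were treated for 24 h at 0.3, 1, 3 or 9 µM and imaged live, four wells per condition. Features were normalised per well to solvent control wells. A condition deviated if ≥3 of 4 wells passed the 95th percentile of control Euclidean distances and was reproducible if its median replicate Pearson correlation beat the 95th percentile of non-replicates; phenotypic activity needed both.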

[2] = system: A549-CANX-COX4
How it was run: as §1

[3] = system: A549-GM130-SQSTM1
How it was run: as §1

[4] = system: A549-TP53BP1-CLTA
How it was run: as §1

[5] = system: A549-TUBA1B-RELA
How it was run: as §1

[6] = system: HepG2-TP53BP1-CLTA
How it was run: as §1

[7] = system: HepG2-TUBA1B-RELA
How it was run: as §1

[8] = system: WPMY1-ACTB-RAB5A
How it was run: as §1

[9] = system: WPMY1-CANX-COX4
How it was run: as §1

[10] = system: WPMY1-TUBA1B-RELA
How it was run: as §1

Measured: lowest phenotypically active concentration

CCn1cnc2c(Nc3cccc(Cl)c3)nc(N[C@H]3CCCC[C@H]3N)nc21
3 µM: [2] | [8]
1 µM: [1] | [3] | [4] | [5] | [6] | [7] | [9] | [10]

Cc1cc2c(C(C)C)c(O)c(O)c(C=O)c2c(O)c1-c1c(C)cc2c(C(C)C)c(O)c(O)c(C=O)c2c1O [gossypol]
9 µM: [2] | [4] | [5] | [6] | [7] | [8] | [9] | [10]
3 µM: [1] | [3]

C[C@@]12C(=O)OC(=O)[C@]1(C)[C@H]1CC[C@@H]2O1 [Cantharidin]
9 µM: [6] | [9]
3 µM: [1] | [2] | [3] | [4] | [7] | [8] | [10]

Cc1sc2c(c1C)C(c1ccc(Cl)cc1)=N[C@@H](CC(N)=O)c1nnc(C)n1-2
≤ 0.3 µM: [1] | [2] | [3] | [4] | [5] | [6] | [7] | [8] | [9] | [10]

COc1cc2c(c(OC)c1OC)-c1ccc(OC)c(=O)cc1[C@@H](NC(C)=O)CC2 [colchicine]
9 µM: [5]
≤ 0.3 µM: [1] | [2] | [3] | [4] | [6] | [7] | [8] | [9] | [10]

COc1ccc(N(C(=O)Oc2c(C)cccc2C)c2ccnc(Nc3ccc(N4CCN(C)CC4)cc3)n2)c(OC)c1
3 µM: [2] | [4]
1 µM: [1] | [3] | [5] | [6] | [8]
≤ 0.3 µM: [7]

C[C@@H]1O[C@@H](O[C@H]2C[C@@H](O)[C@]3(CO)[C@H]4[C@H](O)C[C@]5(C)[C@@H](C6=CC(=O)OC6)CC[C@]5(O)[C@@H]4CC[C@]3(O)C2)[C@H](O)[C@H](O)[C@H]1O [Strophantine octahydrate]
≤ 0.3 µM: [2] | [3] | [4] | [6] | [7] | [8] | [9] | [10]
1 µM: [1] | [5]

CN1C[C@H](C(=O)N[C@]2(C)O[C@@]3(O)[C@@H]4CCCN4C(=O)[C@H](Cc4ccccc4)N3C2=O)C=C2c3cccc4[nH]cc(c34)C[C@H]21 [ergotamine]
9 µM: [1] | [7]
3 µM: [2] | [3] | [4] | [5] | [6] | [8] | [9] | [10]

C[C@@H]1CC[C@H]2[C@@H](C)C(=O)O[C@@H]3O[C@@]4(C)CC[C@@H]1[C@]32OO4 [Artemisinin]
3 µM: [1] | [3] | [4]
≤ 0.3 µM: [5] | [7] | [8] | [9] | [10]
1 µM: [6]

COc1cc2c(c(OC)c1OC)-c1ccc(O)c(=O)cc1[C@@H](N)CC2 [Trimethylcolchicinic acid]
9 µM: [1] | [2] | [3] | [4] | [5] | [7]

C[C@]12CC[C@H](O)C[C@H]1CC[C@@H]1[C@@H]2C[C@@H](O)[C@]2(C)[C@@H](C3=CC(=O)OC3)CC[C@]12O [Digoxigenin]
1 µM: [2] | [6] | [7] | [8] | [9] | [10]
≤ 0.3 µM: [1] | [3] | [4] | [5]

O=C1NC(=O)c2c1c1c3ccccc3n3c1c1c2c2ccccc2n1C1CCC3O1
≤ 0.3 µM: [1] | [3] | [5]
3 µM: [8]
9 µM: [6] | [9]

CC[C@@H](CO)NC(=O)[C@@H]1C=C2c3cccc4c3c(cn4C)C[C@H]2N(C)C1 [methysergide]
9 µM: [3]

CC(C)(O)[C@H]1O[C@H]2CC[C@@]3(C)[C@@](O)(CC[C@H]4Cc5c([nH]c6ccccc56)[C@@]43C)C2=CC1=O [paxilline]
9 µM: [1] | [6]

O=c1[nH]c2ccccc2n1C1CCN(CCCC(c2ccc(F)cc2)c2ccc(F)cc2)CC1 [pimozide]
9 µM: [1] | [3]
3 µM: [5] | [7]

O=C(Nc1ccncc1)C(=O)c1cn(Cc2ccc(Cl)cc2)c2ccccc12 [Indibulin]
1 µM: [6] | [7]
≤ 0.3 µM: [1] | [3] | [5] | [8] | [10]
3 µM: [4] | [9]

C[C@H]1O[C@@H](O[C@H]2[C@@H](O)C[C@H](O[C@H]3[C@@H](O)C[C@H](O[C@H]4CC[C@@]5(C)[C@H](CC[C@@H]6[C@@H]5CC[C@]5(C)[C@@H](C7=CC(=O)OC7)[C@@H](O)C[C@]65O)C4)O[C@@H]3C)O[C@@H]2C)C[C@H](O)[C@@H]1O [Gitoxin]
≤ 0.3 µM: [1] | [2] | [3] | [4] | [5] | [6] | [7] | [8] | [9] | [10]
